Screening results (PubChem BioAssay)
M1 PAM parental = nonselective activator or artifact in parental CHO-K1 calcium assay | ATP EC20, Fluo-8 calcium fluorescence; 0% at ATP EC20, 100% at ATP max | activation, % at 3 µM | 0.02% of 360,000 active | AID 602247;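 active = activation above the run cutoff, the mean activation of all test compounds plus 3 SD, cut at about 40% in these data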;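 also: peak over basal fluorescence ratio in a 140 s read after ATP addition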
M4 PAM = positive allosteric modulators of human muscarinic M4 receptor; CHO-K1 hM4/Gqi5, Fluo-8 calcium fluorescence, ACh EC20; 0% = ACh EC20, 100% = maximal ACh; AID 624126; activation, % at 3 µM; 0.4% of 360,000 active; P08173;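 active = activation above its plate's cutoff, the mean activation of sample wells plus 3 SD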
Target sequence (P08173 whole entry, looked up): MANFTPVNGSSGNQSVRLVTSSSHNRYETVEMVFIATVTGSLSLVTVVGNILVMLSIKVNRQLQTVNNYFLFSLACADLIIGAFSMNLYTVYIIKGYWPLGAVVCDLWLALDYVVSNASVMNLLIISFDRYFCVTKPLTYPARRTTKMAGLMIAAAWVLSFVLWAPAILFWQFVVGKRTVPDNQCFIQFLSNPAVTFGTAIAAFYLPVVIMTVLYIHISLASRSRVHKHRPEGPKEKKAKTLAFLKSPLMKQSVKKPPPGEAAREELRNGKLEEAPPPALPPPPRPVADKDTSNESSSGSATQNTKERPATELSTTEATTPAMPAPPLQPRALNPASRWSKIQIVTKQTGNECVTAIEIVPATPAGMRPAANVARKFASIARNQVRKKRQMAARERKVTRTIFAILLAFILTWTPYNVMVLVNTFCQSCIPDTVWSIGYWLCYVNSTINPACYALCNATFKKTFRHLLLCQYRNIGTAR
CHO-K1 Ca antag = nonselective inhibitor or artifact in parental CHO-K1 cells; ATP-induced calcium, Fluo-8 fluorescence; inhibition, % at 3 µM; 0.6% of 360,000 active;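 active = inhibition above a per-plate cutoff, the plate's mean sample inhibition plus 3 SD, cut at about 24% in these data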;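 also: 0% = DMSO plus EC80 ATP and 100% = DMSO alone without ATP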
CHRM4 agonist = CHRM4 agonism in calcium assay | P08173 | CHO-K1 hM4/Gqi5, Fluo-8 calcium fluorescence; vehicle 0%, full acetylcholine response 100% | activation, % at 3 µM | 0.14% of 360,000 active | AID 624127;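 active = activation above the run mean over all test wells plus 3 SD, cut at about 32% in these data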;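 also: peak over basal fluorescence ratio per well then scaled between controls; 0% = DMSO wells and 100% = acetylcholine at EC100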
CHRM4 antagonist = blocks acetylcholine activation of human M4 receptor. inhibition, % at 3 µM. 0.73% of 360,000 active. AID 624125. CHO-hM4 cells, ACh EC80, Fluo-8 calcium fluorescence;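 active = inhibition above its plate's cutoff, the mean inhibition of sample wells plus 3 SD, cut at about 27% in these data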;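 also: 0% = acetylcholine EC80 with DMSO and 100% = DMSO without agonist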
M1 ag parental = counter-screen for M1 agonists: effect in parental CHO-K1 cells; Fluo-8 calcium fluorescence; scaled to maximal ATP response, vehicle zero; activation, % at 3 µM; 0.48% of 360,000 active; in the data active = activation above about 15%;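 also: untransfected CHO-K1 host cells lacking M1 receptor as counterscreen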
The depositor's hits bear a star; / = no result shown. Hits are enriched below; roughly 2% of the tested compounds scored in any of these assays.

SMILES	M1 PAM parental	M4 PAM	CHO-K1 Ca antag	CHRM4 agonist	CHRM4 antagonist	M1 ag parental
O=C(CN1CCC(O)CC1)N1c2ccccc2C=Cc2ccccc21	13	-21	-8	1	29*	1
O=C(CNC(=O)c1ccccc1F)Nc1ccccc1C(F)(F)F	-7	-3	-8	0	-7	0
COCCNc1nc(NCc2ccc(C(C)C)cc2)c2sccc2n1	16	-4	3	10	4	6
O=C(NCCCN1CCOCC1)c1ccc(Sc2cccc(Cl)c2)c([N+](=O)[O-])c1	6	-16	-5	3	47*	2
CCCCCCCCN1C(=O)[C@H](CC(=O)NCCCN2CCCC2=O)C[C@@]2(C(=O)OC)CCCCC=C12	-2	2	-2	3	1	0
O=C(Nc1c(-c2ccccc2)[nH][nH]c1=O)c1cnccn1	/	12	/	1	-4	/
CC1(O)c2ccccc2C(=O)N1CCc1ccccc1F (centres undefined)	20	-2	-12	0	5	0
CC1(C(=O)NCc2ccccc2)CCC(=O)N1CCc1c[nH]c2ccccc12 (centres undefined)	-9	-6	31*	2	4	1
Clc1ccc(-n2ncc3c(NCC4CCCO4)ncnc32)cc1 (centres undefined)	27	-16	-14	2	37*	2
S=C1NC[C@H](Cc2ccccc2)N1CC1CCN(CCCC2CCCC2)CC1	8	-15	-9	8	42*	2
COc1ccc(/C(C)=N/OCC(=O)Nc2nc3ccccc3s2)cc1OC	13	-19	2	10	3	19*
CCN(CC)c1ccc2c(Cl)c(Br)c(=O)oc2c1	-7	-17	73*	27	62*	53*
O=C(c1ccc([N+](=O)[O-])cc1)N(Cc1ccc(Cl)cc1Cl)N1C(=O)CCCC1=O	11	0	-18	1	67*	0
O=C(NCCN1CCOCC1)N1c2ccccc2Sc2ccccc21	9	-15	7	1	38*	2
O=C(N/N=C\c1cccc(Cl)c1)c1n[nH]c2c1CCCC2	19	8	-4	1	-2	0
COC(=O)Cc1ccc(OC2(C)CCN(Cc3csc4ccccc34)C2)cc1 (centres undefined)	13	-13	-14	1	54*	0
CC(NC1CCCC1)c1ccccc1 (centres undefined)	16	5	-13	1	-1	0
CC(=O)N1CCc2cc(Br)cc(S(=O)(=O)N3CCCCCC3)c21	6	-3	5	2	13	1
Oc1ccc(Cl)cc1C=Nc1ccc2c3c(cccc13)CC2	2	-25	32*	71*	36*	44*
COc1ccc(-c2nc(N)c(C#N)c(-c3cccnc3)c2C)cc1	19	9	-7	2	-1	1
COc1cccc(CN(C)C(=O)CSCC(=O)Nc2cccc(C)c2)c1OC	9	-3	-12	5	-6	2
O=C(CCCc1ccccc1)c1ccc2c(c1)OCCO2	22	31*	-8	-2	-1	0
O=C(CN1C(=O)NC2(CCCC2)C1=O)NNC(=O)c1ccc(Br)cc1	3	25*	-1	1	-16	0
COc1cccc(NC(=O)Cn2nnc(C(=O)NCc3ccc4c(c3)OCO4)c2N)c1	2	3	-11	4	-4	0
COc1ccccc1CCn1cnc(Cc2ccccc2)c1C(C)C	-2	-15	-11	14	33*	8
SMILES	M1 PAM parental	M4 PAM	CHO-K1 Ca antag	CHRM4 agonist	CHRM4 antagonist	M1 ag parental
Cc1ccc(N(Cc2ccco2)C(=O)c2ccc(N3CCCCC3)c([N+](=O)[O-])c2)cc1	-15	-14	25*	-2	4	-1
CC(C)C(=O)NCCn1ccc2ccccc21	21	30*	-18	1	3	0
CCCN1C(=O)c2cccc3c(N4CCCCC4)ccc(c23)C1=O	12	-3	4	2	2	4
CSCCC(NC(=O)c1ccccc1Cl)C(=O)Nc1ccncc1 (centres undefined)	5	1	-7	2	-10	1
N#Cc1c(N)[nH]c(=S)c(C#N)c1-c1ccccc1	-4	-5	24*	1	12	0
C=CCNC(=O)c1c(O)c2cccc3c2n(c1=O)CCC3	29	16*	1	6	22	1
Cc1cccc(C)c1NC(=O)c1ccc([N+](=O)[O-])s1	20	25*	-7	2	-16	1
O=C(NC(=S)Nc1cccc2cc(O)ccc12)c1ccco1	-5	1	10	6	-2	31*
COc1ccc2nc(NC(=O)CN3CCN(C)CC3)sc2c1	19	3	0	0	-1	1
COCCCNC(=O)[C@H](Cc1ccccc1)NC(=O)CC[C@H]1O[C@@H](n2ccc(=O)[nH]c2=O)[C@H](O)[C@@H]1O	15	-3	5	0	-12	1
C=CCSc1nnc(NC(=O)CN2C(=O)NC3(CCCC3)C2=O)s1	19	18*	-3	0	-17	0
COc1ccc(NC(=S)NCc2ccco2)cc1	18	7	-17	0	0	0
CC(C)Cn1c(-c2ccc(Br)cc2)c[nH]c1=S	24	-10	-23	2	-2	15*
O=C(N/N=C/c1ccc(Cl)cc1Cl)c1n[nH]c2c1CCCC2	20	26*	-13	1	-12	0
O=C1c2cccc3c([N+](=O)[O-])ccc(c23)C(=O)N1c1ccccn1	9	-6	10	1	15	0
CC1CCN(C(=O)c2ccc(NS(C)(=O)=O)cc2)CC1	21	4	-8	1	10	1
CC(=O)N1CCN(c2nc3ccc(Br)cc3s2)CC1	15	0	4	5	-2	4
Cn1c(=O)[nH]c(=O)c2c1nc(N1CCCCC1)n2CCSc1nc2ccccc2o1	-1	-13	3	0	81*	1
COc1ccc(CNC(=O)Nc2nc(C(N)Cc3ccc(Cl)cc3)cs2)cc1 (centres undefined)	14	-4	11	28	33*	10
Cc1ccc2c(CN(C)Cc3ccc(Cl)cc3Cl)cc(=O)oc2c1	-15	4	-22	-1	1	2
CCN(CC)CCC(C)OC(c1ccccc1)c1ccccc1 (centres undefined)	3	-22	-7	2	6	0
